As a reminder, the Inhibition is how much of the control response was suppressed. Low values mean little suppression, high ones strong suppression.

Here are results for six compounds from ChEMBL document CHEMBL4513148, “CO-ADD screening of Stellenbosch University (South Africa) compounds”.

In all, about 23,000 compounds went through this assay and about 30 (0.1%) showed an effect of 50% or more. This is one part of a sample in which strong results are shown more often than they occur. Measured potencies and affinities stand elsewhere.

This assay concerns Pseudomonas aeruginosa. As to conditions: Concentration 32 ug.mL-1; ASSAY_TEST Inhibition of Bacterial Growth; detection method Absorption (OD600); MEDIA CAMHB; plate type 384well; NBS; CORNING #3640; time 18 hr.
As for `CC(C)(COP(=O)(O)O)[C@@H](O)C(=O)NCCC(=O)NCCc1ccccc1`, the Inhibition was 35.19%.

Compound `CC(C)(CO)[C@@H](O)C(=O)N/C=C/C(=O)NCCc1ccccc1` had an Inhibition of 39.92%.

Regarding `CC(C)(CO)[C@@H](O)C(=O)NCCC(=S)NCCc1ccccc1`, the Inhibition was 38.53%.

Regarding `CC(C)(CN)C(O)C(=O)NCCC(=O)NCCc1ccccc1` (stereo unspecified), the Inhibition was 51.6%.

For `CC(CC(=O)NCCc1ccccc1)NC(=O)[C@H](O)C(C)(C)CO` (stereo partly specified), the Inhibition was 72.5%.

As for `CC(C)(C)C(O)C(=O)NCCC(=O)NCCc1ccccc1` (stereo unspecified), the Inhibition is reported as 40.95%.
